Assay outcomes: PubChem BioAssay, National Center for Advancing Translational Sciences (NCATS)
TDP1 cell noCPT – qHTS for Inhibitors of human tyrosyl-DNA phosphodiesterase 1 (TDP1): qHTS in cells in absence of CPT; DT40 Tdp1-/- hTDP1 cells, no CPT, ATP luminescence, 48 h; Potency, µM (series often up to 46.2 µM), for the others: top-dose activity change, negative = growth inhibition, hits mostly inhibitors; hit rate 15% among 420,000; further: nearly all actives have a fitted effect of over 55% in size
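A cellular qHTS used chicken DT40 cells lacking endogenous Tdp1 but carrying stably transfected human TDP1. Compounds were applied without camptothecin, and cell growth kinetics were judged by ATP-dependent luminescence after ≥48 hr.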
RORgamma inh – blocks mouse ROR gamma transcriptional activity; hit rate 5.4% among 310,000; Drosophila S2 Gal4-RORgamma UAS-luciferase reporter, 20 h; P51450; AID 2551; Potency, µM (titrated, usually from 53.6 µM), for inactives: at the highest dose activity change, negative = inhibition, most hits filed as inhibitors; further: nearly all actives have a fitted effect of over 60% in size
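A Gal4/UAS one-hybrid system in insect cells: metallothionein-promoter Gal4–ROR gamma fusion plus Photinus luciferase reporter. Copper sulfate 700 uM final, 20 hr ambient incubation, luminescent detection after 10 min with reagent.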
TDP1 cell CPT – DT40-hTDP1 cell growth loss with CPT; chicken DT40 Tdp1-/-;hTDP1 cells + 20 nM CPT, ATP luminescence, 48 h; Potency, µM (series often up to 46.2 µM), for the others: at the highest dose activity change, negative = growth inhibition, most hits filed as inhibitors; hit rate 12% among 420,000; further: nearly all actives have a fitted effect of over 55% in size
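Chicken DT40 Tdp1-/- cells stably complemented with human TDP1 were seeded at 400 cells/well in medium containing 20 nM camptothecin, exposed to pin-transferred compounds, and grown at 37 °C for at least 48 hr. Viability was read as ATP luminescence.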
ELG1 repair inh – ELG1-dependent DNA repair inhibition; HEK293T ELG1-luciferase reporter, luminescence, 16 h; DNA damage induced by 5-fluorouridine; Potency, µM (top dose mostly 46.1 µM), for the others: at the highest dose activity change, negative = inhibition, hits mostly inhibitors; hit rate 2.3% among 330,000; AID 504467; further: nearly all actives have a fitted effect of over 55% in size
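Quantitative HTS, concentration-response format. 2,000 cells/well co-treated with 5-fluorouridine and compound, 16 hr in 5% CO2 at 37 °C; ONE-Glo luminescence read after 30 min.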
12-LOX inh – blocks human arachidonate 12S-lipoxygenase. P18054. purified 12hLO, xylenol orange hydroperoxide absorbance. Potency, µM (top dose mostly 108 µM), for the others: at the top dose activity change, negative = inhibition, usual class: inhibitors. hit rate 1.1% among 580,000
Target sequence (P18054 whole entry, looked up): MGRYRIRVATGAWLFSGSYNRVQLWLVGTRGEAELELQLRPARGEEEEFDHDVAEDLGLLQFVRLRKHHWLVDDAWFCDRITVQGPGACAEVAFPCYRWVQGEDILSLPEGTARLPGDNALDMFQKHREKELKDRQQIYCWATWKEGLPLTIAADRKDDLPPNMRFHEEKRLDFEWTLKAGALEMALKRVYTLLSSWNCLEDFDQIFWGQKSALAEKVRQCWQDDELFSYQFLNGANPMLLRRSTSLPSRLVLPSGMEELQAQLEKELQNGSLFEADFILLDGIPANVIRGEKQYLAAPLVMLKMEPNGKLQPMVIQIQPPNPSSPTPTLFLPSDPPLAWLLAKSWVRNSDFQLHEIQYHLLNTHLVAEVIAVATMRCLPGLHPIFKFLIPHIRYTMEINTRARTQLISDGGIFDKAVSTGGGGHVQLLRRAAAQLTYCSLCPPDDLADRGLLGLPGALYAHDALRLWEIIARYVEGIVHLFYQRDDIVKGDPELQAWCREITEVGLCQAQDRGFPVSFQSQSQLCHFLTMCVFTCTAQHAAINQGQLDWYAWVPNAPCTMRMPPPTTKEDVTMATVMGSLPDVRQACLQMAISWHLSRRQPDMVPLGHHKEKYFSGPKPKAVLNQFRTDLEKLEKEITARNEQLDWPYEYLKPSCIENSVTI
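Purified human 12hLO at 150 nM in 25 mM Hepes, 0.01% Triton X-100, pH 7.0, preincubated 15 min at room temperature with compound. Reaction started with 40 uM arachidonic acid, 30 min at room temperature. Hydroperoxide measured by Fe-xylenol orange, 573/405 nm absorbance ratio.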
Gal4-VP16 FLuc – inhibits Gal4-VP16 luciferase reporter, ROR gamma counter-screen; Drosophila S2 Gal4-VP16 UAS-luciferase, luminescence, 20 h; Potency, µM (highest dose often 53.6 µM), for the others: at the top dose activity, negative = inhibition, hits mostly inhibitors; hit rate 3.5% among 310,000;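 further: Gal4-VP16 expression switched on by copper sulfate through the metallothionein promoter; nearly all actives have a fitted effect of over 50% in size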
The depositor's hits bear a star; u = inconclusive; x = not tested or not shown; [ ] = remark or other dose. Only some compounds are listed: those with a hit (about 15% of all), similar ones and a draw of the others. The call rests on the fitted dose curve; in most records, active means well fitted curve in the direction sought with a large enough effect; inconclusive means small, poorly fitted or top-dose-only effect, or another doubt; inactive means no such curve, though single readings can be large; an effect the other way counts as inactive or inconclusive. On the % scale 0 is the no-effect control and ±100 the full control effect; potency means the concentration at half of the fitted maximal effect.

SMILES | TDP1 cell noCPT | RORgamma inh | TDP1 cell CPT | ELG1 repair inh | 12-LOX inh | Gal4-VP16 FLuc
COc1cc2c(cc1OC)CN(C(=O)c1ccc(S(=O)(=O)N(C)c3ccccc3)cc1)CC2 | 15µM* | -3% | u | u | -20% | -6%
COC(=O)c1ccc(NC(=O)Cn2nc3n(c2=O)CCCC3)cc1 | x | x | x | x | 30% | x
Cn1cc(Cl)c(C(=O)Nc2nccs2)n1 | -1% | 10% | 15% | u | -12% | 4%
Cc1ccc2oc(=O)c3cc(C(=O)N(Cc4ccccc4)C(C)C)sc3c2c1 | 21µM* | x | 18µM* | x | -15% | x
CCCCCCCCCCOC(=O)Cn1c(COc2ccccc2)[n+](C)c2ccccc21 | 2.6µM* | u | 5.8µM* | -28% | 0% | u
Cc1ccccc1CNc1ncnc2cc(Cl)ccc12 | u | 33% | -6% | -7% | 1% | -5%
O=C(NCc1ccc(S(=O)(=O)N2CCOCC2)cc1)c1cc(Br)ccc1O | x | x | x | x | -3% | x
CCOc1ccc(S(=O)(=O)N2CCC(C(=O)N3CCc4ccccc4C3)CC2)cc1 | 15µM* | 42% | u | u | 4% | -8%
CN(CC1CCCN(CCc2cccc(C(F)(F)F)c2)C1)C(=O)c1ccc2[nH]ccc2c1 (centres undefined) | x | x | x | x | 3% | x
CSc1ccc(/C=C/C(=O)Nc2ccccc2Cc2ccccc2)cc1 | x | x | x | x | 11% | x
C=CCn1c(C)cc(C(=O)COC(=O)c2cc(C)nc3ccccc23)c1C | x | x | x | x | -15% | x
Cc1ccc2nc(SCCC(=O)N3CC[C@@](C)(O)[C@@H](O)C3)cc(C)c2c1 | x | x | x | x | 28% | x
CC(C)C[C@H]1CNC(=S)N1C[C@H]1CCCN1C[C@H](CC(C)C)N1C[C@H](Cc2ccc(O)cc2)N(CC2CCCCCC2)C1=S | 8.2µM* | x | 16µM* | x | -68% | x
COc1ccc(-c2c3c(=O)n(C)c(=O)n(C)c3cn2-c2cc(OC)ccc2OC)cc1 | 23µM* | u | u | u | 2% | 19%
Cc1c(C(=O)O)oc2c1-c1nn(Cc3ccc(Cl)cc3)cc1CC2 | -9% | x | 12% | x | u | x
CC1CCC(NC(=O)C23CC4CC(CC(C4)C2)C3)CC1 (centres undefined) | x | x | x | x | 23% | x
COc1ccc(CNCC(O)(c2ccccc2)c2ccc(Cl)cc2)cc1 (centres undefined) | 21µM* | -8% | u | -14% | u | u
O=C(NCc1cccc(Cl)c1)C1CCCN(c2nn3cc(-c4ccc(F)cc4)nc3s2)C1 (centres undefined) | 23µM* | x | u | x | -19% | x
CCCCc1c(-c2cccc(Br)c2)ncn1CCc1ccccc1OC | 5.8µM* | x | 5.8µM* | x | u | x
CN(C)c1cc2c(cc1NS(=O)(=O)c1ccccc1)n(C)c(=O)n2C | u | -6% | u | u | u | -2%
CCCCNC(=O)c1nc(C2CCN(S(=O)(=O)c3ccc(OC(F)(F)F)cc3)CC2)oc1-c1ccccc1 | 6.5µM* | x | 7.3µM* | x | 6% | x
COC(=O)c1cc2c(ccn2-c2ccc(F)cc2)n1Cc1cccc(OC)c1 | 16µM* | 7% | 7.3µM* | -13% | -27% | 7%
CCCCCCCNC(=O)C1(CC2CC(c3cccc(Br)c3)=NO2)CCN(C(=O)CCCCCBr)CC1 (centres undefined) | 26µM* | x | 23µM* | u | 40µM* | x
CC(C)C(=O)Nc1cccc(COc2ccc(CN(Cc3ccccc3)C(=O)OC(C)(C)C)cc2)c1 | 16µM* | x | u | x | -8% | x
CN(Cc1ccccc1)C(=O)CNC(=O)Nc1ccccc1 | x | x | x | x | -21% | x
SMILES | TDP1 cell noCPT | RORgamma inh | TDP1 cell CPT | ELG1 repair inh | 12-LOX inh | Gal4-VP16 FLuc
CC1=NN(C(=O)c2ccc(C)o2)C(O)(c2ccccc2)C1 (centres undefined) | 4.6µM* | 3.2µM* | 4.6µM* | 29% | 13% | 6.3µM*
Cc1ccc2oc(Nc3nc(C)c(C)c(C)n3)nc2c1 | u | u | -24% | u | 51% | 6%
CCOc1ccc(NC(=O)CSc2nc3ccccc3nc2N2CCCC2)cc1 | 16µM* | -20% | u | -8% | 10%[57.4 µM] | -5%
CCc1ccc(N/C(=N/c2nc(C)cc(C)n2)NC(C)=O)cc1 | u | -44% | u | u | 7% | 7%
O=C(C1CCCN(S(=O)(=O)c2ccc(Br)s2)C1)N1CCN(c2ccccc2F)CC1 (centres undefined) | 23µM* | x | u | x | -25% | x
CCN(C(=O)c1cn(C)c(=O)c2cc(OC)c(OC)cc12)c1ccccc1C | -11% | -27% | 8% | -25% | -7% | -2%[0.365 µM]
O=C(CSc1nc(-c2ccc(F)cc2)cs1)NCC1CCCO1 (centres undefined) | 21µM* | x | -27% | -15% | -6% | x
CCCCCOc1ccc(C(=O)CCN2CCOCC2)cc1 | 8.2µM* | -6%[1.91 µM] | 5.8µM* | u | u | u
COC(=O)C(NC(=O)N1CCc2nc3cc(-c4ccccc4)[nH]n3c(=O)c2C1)C(C)C (centres undefined) | x | x | x | x | 11% | x
COc1cc(/C=C/c2nc(C#N)c(N3CCCCC3)o2)cc(OC)c1OC | 7.3µM* | x | 8.2µM* | x | -23% | x
Cc1ccccc1-c1nc(CS(=O)(=O)CC(=O)NCc2ccccc2Br)c(C)o1 | x | x | x | x | -29% | x
CCCCCCCNC(=O)C1(CC2CC(c3cccc(Br)c3)=NO2)CCN(C(=O)C2(C)CC2)CC1 (centres undefined) | 16µM* | x | 16µM* | u | -4% | x
